From PubChem BioAssay (Tox21)
Records with an inconclusive call do not appear. Where a call stands in place of a potency, no number is given. The source made the active and inactive calls. Unless noted, calls come from the whole dose curve; as a rule, active = well fitted curve in the direction sought with a large enough effect in the repeat runs; inconclusive = weak or mixed curves; inactive = no such curve, though single readings can be large; an effect the other way counts as inactive or inconclusive.

Legend:
[1] = qHTS assay to identify small molecule antagonists of the estrogen related receptor (ERR) signaling pathway (AID 1224819; note: nearly all actives have a fitted effect of over 50% in size; note: potency is the fitted concentration of half-maximal effect)
Procedure, shortened: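 Seed ERR cells 2,000/well; rest 6 h at 37 C/5% CO2; pin compounds in DMSO; incubate 18 h at 37 C; add One-Glo; wait 30 min at room temperature; measure luminescence.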

[2] = qHTS assay to identify small molecule agonists of the estrogen related receptor (ERR) signaling pathway (AID 1224820); note: potency is the fitted concentration of half-maximal effect
Procedure, shortened: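 Cells: ERR line from NTP, 2,000/well. Pre-incubation 6 h, 37 C/5% CO2. Compound (DMSO) pin transfer, 18 h 37 C. One-Glo, 30 min RT, luminescence.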

[3] = test system: estrogen-related receptor alpha (ERRalpha) with PGC-1alpha coactivator, human; assay: qHTS assay to identify small molecule antagonists of the estrogen related receptor signaling pathway with the pleiotropic PPARgamma coactivator (PGC) (AID 1224821; calls by dose curve; note: nearly all actives have a fitted effect of over 50% in size; note: potency is the fitted concentration of half-maximal effect)
Procedure, shortened: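 Luminescent read-out (One-Glo, 30 min at room temperature) following 18 h treatment of PGC/ERR cells at 37 C with compounds delivered in DMSO. Cells had settled 6 h at 37 C/5% CO2 before dosing.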

[4] = qHTS assay to identify small molecule agonists of the estrogen related receptor signaling pathway with the pleiotropic PPARgamma coactivator (PGC) (AID 1224823); note: potency is the fitted concentration of half-maximal effect
Procedure, shortened: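 Steps: plate PGC/ERR cells at 2,000 cells/well; incubate 6 h, 37 C/5% CO2; pin-transfer compounds (DMSO); incubate 18 h, 37 C; add One-Glo; 30 min RT; read luminescence.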

[5] = qHTS assay to identify small molecule antagonists of the estrogen related receptor signaling pathway with the pleiotropic PPARgamma coactivator (PGC) cell viability counter screen (AID 1224822;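 note: series mostly up to about 46 µM; viability read after 17.5 h compound exposure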)
Procedure, shortened: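 Cells: PGC/ERR, 2,000/well, 1536-well format. Pre-incubation 6 h, 37 C/5% CO2. Compound exposure 17.5 h, 37 C. Detection: CellTiter-Fluor, 30 min, fluorescence.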

NC[C@@H]1O[C@H](C23CC4CC(CC(C4)C2)C3)Cc2c1ccc(O)c2O
Potency [1]: 22.8 µM (active) | Potency [2]: inactive | Potency [3]: inactive | Potency [4]: inactive

CO[C@H]1O[C@@H]2O[C@]3(C)CC[C@@H]4[C@@H](C)CC[C@H]([C@H]1C)[C@]24OO3
Potency [1]: 0.531 µM (active) | Potency [2]: inactive | Potency [5]: inactive | Potency [4]: inactive

C=C1C[C@@]23CC[C@H]4[C@@](C)(CCC[C@@]4(C)C(=O)OC4OC(CO)C(O)C(O)C4O)[C@@H]2CC[C@]1(OC1OC(CO)C(O)C(O)C1OC1OC(CO)C(O)C(O)C1O)C3 (stereo not given in full)
Potency [1]: inactive | Potency [2]: inactive | Potency [3]: inactive | Potency [4]: inactive

Cc1cc(NC2CCCCC2)nc(-n2nc(C)cc2C)n1
Potency [1]: 10.2 µM (active) | Potency [2]: inactive | Potency [3]: 0.694 µM (active) | Potency [4]: inactive

O[Si](CCCN1CCCCC1)(c1ccc(F)cc1)C1CCCCC1 (stereo not given)
Potency [1]: inactive | Potency [2]: inactive | Potency [3]: inactive | Potency [4]: inactive

Nc1ncnc2c1c(-c1ccc(Oc3ccccc3)cc1)cn2C1CCCC1
Potency [1]: 11.9 µM (active) | Potency [2]: inactive | Potency [3]: inactive | Potency [4]: inactive

CO/N=C(\C(=O)N[C@@H]1C(=O)N2C(C(=O)O)=C(COC(C)=O)CS[C@H]12)c1csc(N)n1 (stereo in doubt)
Potency [1]: inactive | Potency [2]: inactive | Potency [5]: inactive

O=C1c2ccccc2-c2n[nH]c3cccc1c23
Potency [1]: 26.6 µM (active) | Potency [2]: inactive | Potency [3]: inactive | Potency [4]: inactive

O=C1C(SCCO)=C(SCCO)C(=O)c2ccccc21
Potency [1]: 9.08 µM (active) | Potency [2]: inactive | Potency [3]: 18.8 µM (active) | Potency [4]: inactive

Cc1ccc(S(=O)(=O)/C=C/C#N)cc1
Potency [1]: inactive | Potency [2]: 17.4 µM (active) | Potency [3]: inactive | Potency [4]: 15.5 µM (active)

CC[C@H](NC(=O)c1c(C)c(-c2ccccc2)nc2ccccc12)c1ccccc1
Potency [1]: 22 µM (active) | Potency [2]: inactive | Potency [5]: inactive | Potency [4]: inactive

CC(C)c1ccc2c(c1)c(SC(C)(C)C)c(CC(C)(C)C(=O)O)n2Cc1ccc(Cl)cc1
Potency [1]: 12.8 µM (active) | Potency [2]: inactive | Potency [3]: 20.3 µM (active) | Potency [4]: inactive

Cn1c(=O)c2c(nc(/C=C/c3cccc(Cl)c3)n2C)n(C)c1=O
Potency [1]: inactive | Potency [2]: inactive | Potency [3]: inactive | Potency [4]: inactive

Cc1cc2c(cc1Cl)N(C(=O)Nc1ccc(Oc3cccnc3C)nc1)CC2
Potency [1]: 5.11 µM (active) | Potency [2]: inactive | Potency [3]: 12.8 µM (active) | Potency [4]: inactive

O=C1NC(=O)c2cc(Nc3ccccc3)c(Nc3ccccc3)cc21
Potency [1]: 10.2 µM (active) | Potency [2]: inactive | Potency [3]: 20.3 µM (active) | Potency [4]: inactive

Cn1ncc(S(=O)(=O)Cc2ccccc2)c(Br)c1=O
Potency [1]: inactive | Potency [2]: inactive | Potency [3]: inactive | Potency [4]: inactive

COc1cccc(C(=O)NCCN2CCN(c3ccc(Cl)cc3)CC2)c1
Potency [1]: 17.4 µM (active) | Potency [2]: inactive | Potency [5]: inactive | Potency [4]: inactive

Cn1c(=O)c2[nH]c(-c3ccc(S(=O)(=O)O)cc3)nc2n(C)c1=O
Potency [1]: inactive | Potency [2]: inactive | Potency [5]: inactive | Potency [4]: inactive

O=C(O)C1=CC(=C(c2ccc(O)c(C(=O)O)c2)c2ccc(O)c(C(=O)O)c2)C=CC1=O
Potency [1]: inactive | Potency [2]: inactive | Potency [5]: inactive | Potency [4]: inactive

CN(C)c1ccc(/C=C2\C(=O)Nc3ccccc32)cc1
Potency [1]: inactive | Potency [2]: 3.35 µM (active) | Potency [3]: inactive | Potency [4]: 3.1 µM (active)

CCOC(=O)C1=C(C)NC(C)=C(C(=O)OCC)C1c1c(F)c(F)c(F)c(F)c1F
Potency [1]: 19.6 µM (active) | Potency [2]: inactive | Potency [3]: 25.6 µM (active) | Potency [4]: inactive

C#C[C@]1(O)CC[C@H]2[C@@H]3CCC4=Cc5oncc5CC4(C)[C@H]3CCC21C (stereo not given in full)
Potency [1]: 16.8 µM (active) | Potency [2]: inactive | Potency [3]: 19.6 µM (active) | Potency [4]: inactive

N#C/C(=C\c1ccc(O)c(O)c1)C(=O)NCCCNC(=O)/C(C#N)=C/c1ccc(O)c(O)c1
Potency [1]: inactive | Potency [2]: inactive | Potency [3]: inactive | Potency [4]: inactive

NC(N)=NC(=O)c1nc(Cl)c(N2CCCCCC2)nc1N
Potency [1]: 11.9 µM (active) | Potency [2]: inactive | Potency [3]: inactive | Potency [4]: inactive

CC[C@@H]1Cc2cc(O)ccc2C2=C1c1ccc(O)cc1C[C@H]2CC
Potency [1]: 14.4 µM (active) | Potency [2]: inactive | Potency [3]: 15 µM (active) | Potency [4]: inactive

Cc1cc(N)c2ccccc2[n+]1CCCCCCCCCC[n+]1c(C)cc(N)c2ccccc21
Potency [1]: 0.722 µM (active) | Potency [2]: inactive | Potency [5]: inactive | Potency [4]: inactive

C=CCc1cccc(/C=N/NC(=O)CN2CCN(Cc3ccccc3)CC2)c1O
Potency [1]: 3.9 µM (active) | Potency [2]: inactive | Potency [3]: inactive | Potency [4]: inactive

O=C1NCc2c1c1c3ccccc3[nH]c1c1[nH]c3ccccc3c21
Potency [1]: 2.76 µM (active) | Potency [2]: inactive | Potency [3]: inactive | Potency [4]: inactive

CCc1cncnc1N1CCN(Cc2nc3ccc(C(F)(F)F)cc3[nH]2)CC1
Potency [1]: 6.94 µM (active) | Potency [2]: inactive | Potency [5]: inactive | Potency [4]: inactive

COc1cc(SC)ccc1C(=O)N1CCC(Cc2ccccc2)CC1
Potency [1]: 20.3 µM (active) | Potency [2]: inactive | Potency [5]: inactive | Potency [4]: inactive

Nc1ccc2c3c(cccc13)C(=O)NC2=O
Potency [1]: inactive | Potency [2]: inactive | Potency [3]: inactive | Potency [4]: inactive

Fc1ccc(C(OCCCc2cnc[nH]2)c2ccc(F)cc2)cc1
Potency [1]: 13.9 µM (active) | Potency [2]: inactive | Potency [3]: 10.2 µM (active) | Potency [4]: inactive

CNCCc1cnc(CCC(c2ccccc2)c2ccccc2)[nH]1
Potency [1]: inactive | Potency [2]: inactive | Potency [3]: inactive | Potency [4]: inactive

CC(C)(NS(=O)(=O)c1ccc(Oc2ccc(F)cc2)cc1)C(=O)NO
Potency [1]: 2.46 µM (active) | Potency [2]: inactive | Potency [5]: inactive | Potency [4]: inactive
